TRb-SRC2 inh = disrupts binding of human TR beta to SRC2. P10828. TRbeta-SRC2 peptide binding, fluorescence polarization; receptor liganded with 1 µM T3. Potency, µM (doses to about 106 µM), inactives show at the top dose activity change, negative = inhibition, hits mostly inhibitors. 280,000 compounds, 0.065% hits; active = well fitted inhibition curve with a large enough effect; inconclusive = small, poorly fitted or top-dose-only effect, or effect the other way;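 note: plate controls were bound peptide for no effect and peptide without receptor for full effect; nearly all actives have a fitted effect of over 50% in size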
Target sequence (P10828 whole entry, looked up): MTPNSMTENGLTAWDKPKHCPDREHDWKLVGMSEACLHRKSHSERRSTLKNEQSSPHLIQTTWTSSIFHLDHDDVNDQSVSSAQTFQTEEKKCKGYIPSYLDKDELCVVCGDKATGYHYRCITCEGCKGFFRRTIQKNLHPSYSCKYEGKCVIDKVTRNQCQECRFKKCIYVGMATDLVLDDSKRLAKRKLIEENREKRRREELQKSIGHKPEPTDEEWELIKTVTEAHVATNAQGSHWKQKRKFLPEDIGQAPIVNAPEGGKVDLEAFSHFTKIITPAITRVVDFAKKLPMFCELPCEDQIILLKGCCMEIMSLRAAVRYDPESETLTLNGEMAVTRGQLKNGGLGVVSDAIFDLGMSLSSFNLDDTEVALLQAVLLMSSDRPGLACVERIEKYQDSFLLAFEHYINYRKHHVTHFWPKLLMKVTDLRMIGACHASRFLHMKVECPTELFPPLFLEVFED
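Fluorescence polarization of 20 nM Texas Red SRC2 peptide (20-aa NR interaction domain) bound to 0.6 uM human TRb ligand-binding domain, with 1 uM T3, after 5 hr at ambient temperature; inhibition seen as decreased polarization.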
GoLoco inh red = RGS12 GoLoco-Gai1 interaction inhibition; P63096; Gai1:RGS12 GoLoco peptide FP, rhodamine, 10 min; Potency, µM (series often up to 61.6 µM), for inactives: at the top dose activity, negative = inhibition, usual class: inhibitors; 230,000 compounds, 0.44% hits; AID 880; active = well fitted inhibition curve with a large enough effect, not every such curve was filed as active; inactive = no such curve, though single readings can be large or run the other way; note: % is set by controls: 0 for no effect and ±100 for the full control effect; nearly all actives have a fitted effect of over 30% in size
TR SRC2 fluor cs = Texas Red fluorescence interference in TRb-SRC2 counter-screen; TRb/SRC2 Texas Red total fluorescence interference; Potency, µM (series often up to 106 µM), for inactives: top-dose fluorescence change, negative = quenching; 280,000 compounds, 0.29% hits; AID 1479; active = well fitted curve in either direction with a large enough effect; inconclusive = small, poorly fitted or top-dose-only effect; note: % is set by controls: 0 for no effect and ±100 for the full control effect
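Human TRb ligand-binding domain at 0.6 uM with 20 nM Texas Red SRC2 peptide in Tris buffer containing 1 uM T3 and 5% DMSO, incubated with compound 5 h at ambient temperature. Total fluorescence (555/632 nm) calculated as parallel + 2 × perpendicular.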
ERG-DNA inh = ERG Ets/DNA interaction inhibition; P11308; fluorescence polarization, His-ERG Ets domain / labelled DNA; Potency, µM (highest dose often 76.9 µM), for the others: at the highest dose FP activity, negative = inhibition, actives largely listed as inhibitors; 370,000 compounds, 0.028% hits; AID 624246; active = well fitted inhibition curve with a large enough effect in the polarisation, with a control signal flat; inconclusive = small, poorly fitted or top-dose-only effect, or effect the other way, or a change in a side signal; inactive = no such curve, though single readings can be large or run the other way; the % refers to the polarisation;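 note: polarization taken with two DNA probes labelled with fluorescein and Texas red; % of control where 0% means no effect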
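His-tagged ERG Ets domain (1 uM in the protein solution; 300mM KCl, 50mM Tris-HCl, 1mM EDTA, 1mM DTT, pH 7.5) received compound, then a probe mix of 5 nM fluorescein-DNA and 100nM Texas-615-DNA. Fluorescence polarization was read for both dyes.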
Active calls of the source: *; ! = a repeat was not active; [ ] = remark or other dose. Many of the other results were omitted from the sample, so hits are more common in it than they were. Potency is the fitted concentration of half-maximal effect.

Screening OCC(CO)(CO)COCC(CO)(CO)CO returned TRb-SRC2 inh 1%[201 µM] and TR SRC2 fluor cs 4%[201 µM].
For Cc1ccc(Nc2nc(=O)c3cccnc3s2)cc1 the results were TRb-SRC2 inh 4%, GoLoco inh red 7% and TR SRC2 fluor cs -3%.
For COC(=O)c1ccc(O)cc1 the results were TRb-SRC2 inh 0%, GoLoco inh red -82%, TR SRC2 fluor cs 0% and ERG-DNA inh 5%.
For C=C(C)CN(CC#N)CC(=C)C the results were GoLoco inh red 2%[14.2 µM].
Screening Oc1cc(O)cc(/C=C/c2ccc(O)c(O)c2)c1 returned TRb-SRC2 inh inconclusive, GoLoco inh red 6%, TR SRC2 fluor cs 50µM*![quencher] and ERG-DNA inh -4%.
O=[N+]([O-])c1ccc(Cl)c2c1C1C=CCC1C(c1ccccn1)N2 (centres undefined) was read as TRb-SRC2 inh 9%[53 µM], GoLoco inh red -2%, TR SRC2 fluor cs -8%[53 µM] and ERG-DNA inh -12%.
CC1=C(O)C(=O)C(C2=C(O)C(=O)C(C)=C(O)C2=O)=C(O)C1=O was read as ERG-DNA inh -4%.
For COc1cccc(N2CCN(C(=O)Cn3c(-c4cccs4)cc4ccccc43)CC2)c1 the results were TRb-SRC2 inh inconclusive, TR SRC2 fluor cs 40µM*[quencher] and ERG-DNA inh 3%.
Screening CC(C)C[C@H](NC(=O)[C@@H](Cc1c[nH]c2ccccc12)NC(=O)[C@H](Cc1ccc(O)cc1)NC(=O)[C@H](CO)NC(=O)[C@H](Cc1c[nH]c2ccccc12)NC(=O)[C@H](Cc1cnc[nH]1)NC(=O)[C@@H]1CCC(=O)N1)C(=O)N[C@@H](CCCN=C(N)N)C(=O)N1CCC[C@H]1C(=O)NCC(N)=O returned TRb-SRC2 inh -1% and TR SRC2 fluor cs -4%.
`CC[C@@H](C(=O)[C@@H](C)[C@@H](O)[C@H](C)[C@@H]1O[C@@H]([C@@H](CC)C(=O)O)CC[C@@H]1C)[C@H]1O[C@]2(C=C[C@@H](O)[C@]3(CC[C@@](C)([C@H]4CC[C@](O)(CC)[C@H](C)O4)O3)O2)[C@H](C)C[C@@H]1C` gave ERG-DNA inh 0%.
For CCn1ccc2cc(OC)ccc2c1=S the results were TRb-SRC2 inh -14%, GoLoco inh red 9%, TR SRC2 fluor cs -3% and ERG-DNA inh -12%.
Screening Cc1c(C(=O)N/N=C/c2cccs2)nc2ccccn12 returned TRb-SRC2 inh -21%[53 µM], GoLoco inh red -3%, TR SRC2 fluor cs 178µM*[quencher] and ERG-DNA inh 0%.
CC(=O)OC1C2CCC1C([N+]1(C)CCCCC1)CC2 (centres undefined) was read as TRb-SRC2 inh 2%, GoLoco inh red 14µM*, TR SRC2 fluor cs -1% and ERG-DNA inh -3%.
CCCOc1ccccc1C1C(C(=O)Nc2ccccc2)=C(C)Nc2nnnn21 (centres undefined) was read as TRb-SRC2 inh -11%, TR SRC2 fluor cs 0.1µM*[quencher] and ERG-DNA inh -7%.
For Cn1c(=S)[nH]c(=O)c2ncc(=O)[nH]c21 the results were TRb-SRC2 inh 9%, GoLoco inh red -6%, TR SRC2 fluor cs -2% and ERG-DNA inh 14µM*.
For COc1ccccc1N=Nc1[nH]c2ccc(C)cc2c1O the results were TRb-SRC2 inh -5%, GoLoco inh red 3.5µM*, TR SRC2 fluor cs -2% and ERG-DNA inh -4%.
Screening O=C(Cn1cnc2c(nc3n2CCCCC3)c1=O)Nc1ccc(F)c(Cl)c1 returned TRb-SRC2 inh -7%, TR SRC2 fluor cs 18µM*[quencher] and ERG-DNA inh 0%.
For COC(=O)c1ccc(=O)c2nc3/c(=C/O)c(O)cc(=O)c3[nH]c12 the results were TRb-SRC2 inh inconclusive, GoLoco inh red 3%, TR SRC2 fluor cs 25µM*[quencher] and ERG-DNA inh -3%.
For O=C(O)c1cc2c(s1)-c1ccccc1OC2 the results were TRb-SRC2 inh -4%, GoLoco inh red -16%, TR SRC2 fluor cs -7% and ERG-DNA inh 2%.
Screening OCc1cc2c(cn1)[nH]c1ccccc12 returned TRb-SRC2 inh 0%, GoLoco inh red 3% and TR SRC2 fluor cs -2%.
Screening O=C(Nc1cccc(C(F)(F)F)c1)C1CCCN(c2ncccn2)C1 (centres undefined) returned TRb-SRC2 inh -1%, GoLoco inh red 2%, TR SRC2 fluor cs -4% and ERG-DNA inh 4%.
For CCCCc1nc2c(c3c1C[C@H](C)OC3)CN(C(=O)COC)CC2 the results were TRb-SRC2 inh 4%[11.2 µM], GoLoco inh red 1%[14.2 µM] and TR SRC2 fluor cs -17%[11.2 µM].
Screening Cc1ccc(NC(=O)CSc2nnc(-c3cccnc3)s2)cc1 returned TRb-SRC2 inh inconclusive, GoLoco inh red -2%, TR SRC2 fluor cs 0.32µM*[quencher] and ERG-DNA inh 7%.
`Cc1cc2ncn(CC(=O)O)c2cc1C` gave GoLoco inh red 6%[14.2 µM].
CCC(C)Nc1ccc(NC(C)CC)cc1 (centres undefined) was read as TRb-SRC2 inh -30%[201 µM], GoLoco inh red 32µM*, TR SRC2 fluor cs inconclusive and ERG-DNA inh -23%.
Screening CCOc1ccccc1C(=O)Nc1nnc(COC)s1 returned TRb-SRC2 inh 4%, GoLoco inh red 50µM*, TR SRC2 fluor cs -20% and ERG-DNA inh -8%.
Cc1nnc(NN)n(N)c1=O was read as TRb-SRC2 inh -2%, GoLoco inh red 8.9µM*, TR SRC2 fluor cs -1% and ERG-DNA inh 10%.
Cc1ccc(S(=O)(=O)Cc2ccc(C(=O)N3CCN(c4cccc(Cl)c4)CC3)o2)cc1 was read as TRb-SRC2 inh 4%, TR SRC2 fluor cs -2% and ERG-DNA inh 0%.
CC(C)N1C(=O)CC2(CC[N+](C)(CCOC(=O)C(c3ccccc3)c3ccccc3)CC2)C1=O (centres undefined) was read as TRb-SRC2 inh -2%, GoLoco inh red 11µM*, TR SRC2 fluor cs -2% and ERG-DNA inh -1%.
For IC(I)I the results were TRb-SRC2 inh -6%[201 µM], GoLoco inh red 14µM* and TR SRC2 fluor cs -2%[201 µM].
For C[N+]1(C2CCC3CCC2C3O)CCCC1 (centres undefined) the results were TRb-SRC2 inh -1%, GoLoco inh red 16µM*, TR SRC2 fluor cs -4% and ERG-DNA inh -2%.
`CCc1ccc(/C=C/c2c[nH]c3ccccc23)[n+](CC)c1` gave TRb-SRC2 inh -7%, GoLoco inh red 6.3µM*, TR SRC2 fluor cs -1% and ERG-DNA inh -1%.
C[C@H]1Cc2c(COc3ccccc3)nc3c(c2CO1)CN(C(=O)c1cccnc1)CC3 was read as TRb-SRC2 inh 4%[11.2 µM], GoLoco inh red 4%[14.2 µM] and TR SRC2 fluor cs -7%[11.2 µM].
Screening CCOC(=O)CCN1C(=O)[C@@H]2[C@H]3C(=CC[C@H]2C1=O)C(=O)[C@H]1O[C@H]1[C@H]3O returned TRb-SRC2 inh -6%[11.2 µM] and TR SRC2 fluor cs -3%[11.2 µM].
`CN1CCN(c2ccc3nc(-c4ccc5nc(-c6ccc(O)cc6)[nH]c5c4)[nH]c3c2)CC1` gave GoLoco inh red -2%[14.2 µM].
Screening COc1ccccc1N=Nc1ccc(O)c2ncccc12 returned ERG-DNA inh -13%.

Compound activity from PubChem BioAssay.
